According to PubChem BioAssay (EPA / NIEHS):
Inconclusive results are not listed. Active and inactive are the calls of the source. How the source made its calls, unless noted: active means hit-call score of the fitted dose curve at least 0.9, where 1 is the maximum; inactive means score below 0.9.

Columns and labels:
[1] = target: Thyroid hormone receptor alpha (Rattus norvegicus) + Thyroid hormone receptor beta (Rattus norvegicus) (UniProt P18113+P63059); assay: TOX21_TR_LUC_GH3_Agonist_Followup: Tox21 GH3 Thyroid Hormone Receptor Agonism Luciferase Follow-Up Assay (AID 2283939; active means hit-call score of the fitted dose curve at least 0.9, where 1 is the maximum)
Sequence of Thyroid hormone receptor alpha (Rattus norvegicus) + Thyroid hormone receptor beta (Rattus norvegicus) (P63059 whole entry, looked up): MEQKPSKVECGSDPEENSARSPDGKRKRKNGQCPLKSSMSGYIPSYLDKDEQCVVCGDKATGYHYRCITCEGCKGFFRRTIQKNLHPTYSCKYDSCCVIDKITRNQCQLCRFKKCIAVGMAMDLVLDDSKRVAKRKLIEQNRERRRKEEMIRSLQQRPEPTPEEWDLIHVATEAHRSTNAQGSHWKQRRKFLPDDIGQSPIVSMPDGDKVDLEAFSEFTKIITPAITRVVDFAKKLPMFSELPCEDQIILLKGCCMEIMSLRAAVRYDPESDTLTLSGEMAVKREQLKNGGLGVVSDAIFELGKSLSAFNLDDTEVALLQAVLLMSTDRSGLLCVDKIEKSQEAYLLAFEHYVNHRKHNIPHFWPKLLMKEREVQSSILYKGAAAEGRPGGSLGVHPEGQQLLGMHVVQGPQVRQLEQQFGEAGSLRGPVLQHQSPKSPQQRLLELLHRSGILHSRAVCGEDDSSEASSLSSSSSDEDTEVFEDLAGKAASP
Sequence of Thyroid hormone receptor alpha (Rattus norvegicus) + Thyroid hormone receptor beta (Rattus norvegicus) (P18113 whole entry, looked up): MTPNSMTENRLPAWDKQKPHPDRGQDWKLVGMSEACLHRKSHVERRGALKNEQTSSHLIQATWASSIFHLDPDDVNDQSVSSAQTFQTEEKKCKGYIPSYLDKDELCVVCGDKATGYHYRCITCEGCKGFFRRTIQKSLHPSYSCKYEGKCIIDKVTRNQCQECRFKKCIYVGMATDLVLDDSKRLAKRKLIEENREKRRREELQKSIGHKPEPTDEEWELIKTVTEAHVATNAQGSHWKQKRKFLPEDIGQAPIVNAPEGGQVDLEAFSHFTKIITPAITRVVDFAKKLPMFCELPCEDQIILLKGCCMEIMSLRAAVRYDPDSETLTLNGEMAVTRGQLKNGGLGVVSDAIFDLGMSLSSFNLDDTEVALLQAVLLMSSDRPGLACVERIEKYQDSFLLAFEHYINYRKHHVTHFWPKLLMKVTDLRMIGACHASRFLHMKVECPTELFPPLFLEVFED
How it was run: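 Rat GH3 cells (1,500/well) in serum-free assay medium, treated with 15-point series, 92 uM to 5 nM final, for 24 h at 37C. Luciferase via ONE-Glo luminescence; gain of signal fitted against DMSO, T3 positive control.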

THRA (gene 7067) = THRA (gene 7067) (UniProt P10827); assay: TOX21_TRA_COA_Agonist_Followup_ratio: Tox21 Thyroid Hormone Receptor alpha Agonism through Coactivator Recruitment Follow-Up Assay, Ratio (AID 2283948)
Sequence of THRA (gene 7067) (P10827 whole entry, looked up, the tested form may be a part): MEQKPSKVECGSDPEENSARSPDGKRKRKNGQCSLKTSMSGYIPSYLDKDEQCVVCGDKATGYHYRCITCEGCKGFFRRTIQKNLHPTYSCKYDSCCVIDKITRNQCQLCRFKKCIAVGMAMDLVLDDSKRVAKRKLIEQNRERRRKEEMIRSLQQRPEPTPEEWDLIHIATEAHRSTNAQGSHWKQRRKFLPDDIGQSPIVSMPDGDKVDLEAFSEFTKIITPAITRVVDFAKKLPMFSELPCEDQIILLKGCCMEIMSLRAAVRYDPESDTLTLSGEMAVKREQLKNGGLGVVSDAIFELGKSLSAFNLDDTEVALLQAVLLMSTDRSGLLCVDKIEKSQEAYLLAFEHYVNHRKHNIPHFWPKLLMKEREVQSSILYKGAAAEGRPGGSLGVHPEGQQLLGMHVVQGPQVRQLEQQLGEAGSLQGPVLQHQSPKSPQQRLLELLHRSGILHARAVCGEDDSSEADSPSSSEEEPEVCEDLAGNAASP
How it was run: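 First, compound was incubated with 2.5 nM GST-TRα LBD in 0.10% BSA. Next, 200 nM fluorescein-SRC-2 and 2 nM Tb-anti-GST antibody were added. Finally, the 520:495 nm ratio was normalized to DMSO and T3 controls.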

THRB (gene 7068) [2] = target: THRB (gene 7068) (UniProt P10828); assay: TOX21_TRB_BLA_Agonist_Followup_ratio: Tox21 Thyroid Hormone Receptor beta Agonism Beta-lactamase (BLA) Follow-Up Assay, Ratio (AID 2283954; active means hit-call score of the fitted dose curve at least 0.9, where 1 is the maximum)
Sequence of THRB (gene 7068) (P10828 whole entry, looked up, the tested form may be a part): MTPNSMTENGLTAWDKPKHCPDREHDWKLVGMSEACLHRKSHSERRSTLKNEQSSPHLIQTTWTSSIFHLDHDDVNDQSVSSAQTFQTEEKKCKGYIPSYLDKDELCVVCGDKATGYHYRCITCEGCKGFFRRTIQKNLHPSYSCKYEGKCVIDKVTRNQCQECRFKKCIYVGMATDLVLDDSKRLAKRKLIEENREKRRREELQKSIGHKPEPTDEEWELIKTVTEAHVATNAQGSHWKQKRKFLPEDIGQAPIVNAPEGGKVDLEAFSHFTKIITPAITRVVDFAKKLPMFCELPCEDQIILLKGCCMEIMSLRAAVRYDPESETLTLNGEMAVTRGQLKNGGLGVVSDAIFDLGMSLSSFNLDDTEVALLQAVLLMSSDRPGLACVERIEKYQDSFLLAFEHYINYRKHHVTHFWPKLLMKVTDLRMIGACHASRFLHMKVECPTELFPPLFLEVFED
How it was run: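 Human TRβ LBD–GAL4 DBD fusion in GeneBLAzer UAS-bla HEK293T cells; 11 concentrations in triplicate, 18 h at 37°C/5% CO2, T3 as agonist control. CCF4-AM substrate 2 h at room temperature; 460:530 nm ratio fitted for gain of signal versus DMSO.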

THRB (gene 7068) [3] = target: THRB (gene 7068) (UniProt P10828); assay: TOX21_TRB_COA_Agonist_Followup_ratio: Tox21 Thyroid Hormone Receptor beta Agonism through Coactivator Recruitment Follow-Up Assay, Ratio (AID 2283963)
How it was run: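 GST-TRb LBD 5.0 nM + 0.10% BSA + cpd; add fluorescein-SRC-2 200 nM / Tb anti-GST Ab 2 nM; TR-FRET ex 340, em 520:495; norm DMSO 0%, T3 100%.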

[4] = CEETOX_H295R_PROG_noMTC: CeeTox H295R High-throughput Steroidogenesis Assay for Progesterone (PROG), maximum tolerated concentration (MTC) filtered results only (AID 2283920); conditions: actives raise or lower the signal
How it was run: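 H295R cells; forskolin 10 uM x 48 h prestim; test cpd 48 h, 0.1% DMSO final; media progesterone via LC-MS/MS; bidirectional fit vs DMSO; no MTT-based MTC filter applied.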

[5] = CEETOX_H295R_ESTRADIOL_noMTC: CeeTox H295R High-throughput Steroidogenesis Assay for Estradiol, maximum tolerated concentration (MTC) filtered results only (AID 2283919); conditions: actives raise or lower the signal
How it was run: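 H295R human adrenal cells pre-stimulated 48 h with 10 uM forskolin, then exposed 48 h to chemical (0.1% DMSO final). Estradiol in medium measured by HPLC-MS/MS after MTBE extraction and dansyl derivatization; bidirectional fit versus DMSO, concentrations not MTT-filtered.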

[6] = CEETOX_H295R_ESTRONE_noMTC: CeeTox H295R High-throughput Steroidogenesis Assay for Estrone, maximum tolerated concentration (MTC) filtered results only (AID 2283921); conditions: actives raise or lower the signal
How it was run: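 H295R cells prestimulated 48 h with 10 uM forskolin, then exposed 48 h to chemical in 0.1% DMSO; medium estrone measured by HPLC-MS/MS after MTBE extraction and dansyl derivatization, fitted bidirectionally versus DMSO without MTT-based MTC filtering.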

[7] = CEETOX_H295R_TESTO_noMTC: CeeTox H295R High-throughput Steroidogenesis Assay for Testosterone (TESTO), maximum tolerated concentration (MTC) filtered results only (AID 2283924); conditions: actives raise or lower the signal
Description: CEETOX_H295R is a cell-based, multiplexed-readout assay that uses H295R, a human adrenal gland cell line, with measurements taken at 48 hours after chemical dosing in a 96-well plate.CEETOX_H295R_TESTO_noMTC is one of 12 assay component(s) measured or calculated from the CEETOX_H295R assay (11 hormones and 1 viability assay). It is designed to make measurements of hormone induction, a form of inducible reporter, as detected with absorbance signals by HPLC-MS-MS technology. The concentrations for these components have not been pre-filtered for the maximum tolerated concentration (MTC) based on the MTT assay (_noMTC).Data from the assay component CEETOX_H295R_TESTO_noMTC was analyzed into 1 assay endpoint. This assay endpoint, CEETOX_H295R_TESTO_noMTC, was analyzed with bidirectional fitting relative to DMSO as the negative control and baseline of activity. […]
Cell culture and media preparation procedures were conducted in accordance with OECD Test No. 456 guidelines, with minor modifications. […] For steroid quantification, media samples were shipped to OpAns, LLC (Durham, NC) on dry ice, and samples were thawed to room temperature prior to liquid-liquid extraction. […] Steroid hormones were separated by HPLC, eluted using a reverse phase C18 gradient with electrospray positive ionization, followed by quantification by tandem mass spectrometry (MS/MS). Data were acquired on a MassHunter Workstation Acquisition version B03.01 (Agilent Technologies, Inc.) and processed using MassHunter Quantitative Analysis for QQQ. Accuracy was determined for each hormone analyte from 3 standards to determine upper and lower limits of quantification (ULOQ and LLOQ, respectively) using a 7-point standard curve. Precision and accuracy of the extraction and quantification methods were calculated as the percent relative standard deviation (%RSD) of the spiked standards and percent spiked standard recovered, respectively. […] Test medium was removed following chemical exposure, and cell viability was evaluated in the same wells by MTT. […]

THRB (gene 7068) [8] = target: THRB (gene 7068) (UniProt P10828); assay: TOX21_TRB_BLA_Antagonist_Followup_ratio: Tox21 Thyroid Hormone Receptor beta Antagonism Beta-lactamase (BLA) Follow-Up Assay, Ratio (AID 2283958; active means hit-call score of the fitted dose curve at least 0.9, where 1 is the maximum)
How it was run: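 GAL4-DBD/human TRβ-LBD fusion in GeneBLAzer UAS-bla HEK293T cells, 3,000 cells/well in phenol red-free DMEM with 2% charcoal-stripped FBS; compounds at 11 concentrations in triplicate, 18 h at 37C. CCF4-AM substrate 2 h, 460:530 nm ratio relative to DMSO.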

[9] = TOX21_TRB_BLA_Antagonist_Followup_viability: Viability Assessment in the Tox21 Thyroid Hormone Receptor beta Antagonism Beta-lactamase (BLA) Follow-Up Assay (AID 2283961; active means hit-call score of the fitted dose curve at least 0.9, where 1 is the maximum)
How it was run: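 Cytotoxicity is measured in parallel with the antagonist-mode TRβ beta-lactamase screen, using ATP-coupled luciferase luminescence. Engineered HEK293T cells are treated for 18 h with 11-point compound series in triplicate.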

With CCCCCCC(C)O (configuration not stated) the outcome [1] was “inactive”, the outcome (THRA (gene 7067)) was “inactive” and the outcome (THRB (gene 7068) [2]) was “inactive”. The outcome (THRB (gene 7068) [3]) was “inactive”.

With CCCCCC1C(=O)CCC1CC(=O)OC (configuration not stated) the outcome [4] was “inactive”.

In the case of COC(=O)c1ccc(C(=O)OC)cc1, the outcome [5] is reported as “inactive” and the outcome [6] is reported as “inactive”.

With COC(=O)C(C)Oc1ccc(Oc2ncc(C(F)(F)F)cc2Cl)cc1 (configuration not stated) the AC50 [5] was 23.5 µM (active), the AC50 [4] was 35.1 µM (active) and the AC50 [6] was 27.9 µM (active).

With COc1cc(OC)c2ccc(=O)oc2c1 the outcome [5] was “inactive”, the outcome [4] was “inactive” and the outcome [6] was “inactive”. The outcome [7] was “inactive”.

With COC(=O)c1cccc(C(=O)OC)c1 the outcome [5] was “inactive”, the outcome [4] was “inactive” and the outcome [6] was “inactive”. The outcome [7] was “inactive”.

With C#C[C@]1(O)CC[C@H]2[C@@H]3CCc4cc(O)ccc4[C@H]3CC[C@@]21C the AC50 (THRB (gene 7068) [8]) was 38.3 µM (active) and the outcome [9] was “inactive”.

In the case of CCCCCCCCCCOC(=O)c1ccccc1C(=O)OCCCCCCCC, the outcome [5] is reported as “inactive”, the AC50 [4] is reported as 39.1 µM (active) and the outcome [6] is reported as “inactive”. The AC50 [7] was 43 µM (active).

With CC(=O)OC/C=C(C)/C=C/C=C(C)/C=C/C1=C(C)CCCC1(C)C the outcome [5] was “inactive”, the AC50 [4] was 34 µM (active) and the outcome [6] was “inactive”.
